# Screens from PubChem BioAssay.
# PLK1 PBD inh = blocks phosphopeptide binding to human PLK1 polo-box domain. 360,000 compounds, 2.8% hits. Plk1 PBD binding of FITC phosphopeptide, fluorescence polarization. P53350. Potency, µM, usual class: inhibitors; note: series mostly up to about 57 µM; nearly all actives have a fitted effect of over 65% in size
# Target sequence (P53350 whole entry, looked up, the tested form may be a part): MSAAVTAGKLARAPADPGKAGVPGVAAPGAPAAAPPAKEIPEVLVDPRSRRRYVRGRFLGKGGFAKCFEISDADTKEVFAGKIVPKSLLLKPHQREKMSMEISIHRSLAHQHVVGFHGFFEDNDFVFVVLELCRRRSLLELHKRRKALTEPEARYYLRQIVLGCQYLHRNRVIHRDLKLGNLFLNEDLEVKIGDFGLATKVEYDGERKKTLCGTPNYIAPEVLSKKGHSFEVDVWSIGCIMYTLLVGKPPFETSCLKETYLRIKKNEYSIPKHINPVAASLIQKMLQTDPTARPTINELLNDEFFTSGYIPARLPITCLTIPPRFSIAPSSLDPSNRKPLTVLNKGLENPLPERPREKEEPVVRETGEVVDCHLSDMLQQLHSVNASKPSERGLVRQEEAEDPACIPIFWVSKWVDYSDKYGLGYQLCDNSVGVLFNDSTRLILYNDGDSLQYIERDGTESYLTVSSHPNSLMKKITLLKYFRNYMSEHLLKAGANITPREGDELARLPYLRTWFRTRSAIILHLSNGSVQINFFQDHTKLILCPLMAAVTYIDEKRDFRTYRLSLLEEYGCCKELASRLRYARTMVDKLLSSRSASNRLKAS
# VDR inhibitor = inhibitors of human vitamin D receptor | P11473 | VDR-SRC2-3 peptide fluorescence polarization, 2 h | Potency, µM, most hits filed as inhibitors | 400,000 compounds, 0.93% hits | AID 504847
#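 Reagent solutions, kept cold and dark, are dispensed first; compounds are then pinned in at 23 nl, plates briefly spun, and incubated 2 h at ambient temperature. Inhibition of VDR–SRC2-3 peptide binding is read by fluorescence polarization.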
# TDP1 cell noCPT = qHTS for Inhibitors of human tyrosyl-DNA phosphodiesterase 1 (TDP1): qHTS in cells in absence of CPT; DT40 Tdp1-/- hTDP1 cells, no CPT, ATP luminescence, 48 h; 420,000 compounds, 15% hits; Potency, µM (top dose mostly 46.2 µM), actives largely listed as inhibitors; AID 686978, 2013; note: nearly all actives have a fitted effect of over 55% in size
#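 Chicken DT40 Tdp1-/- cells stably complemented with human TDP1 were seeded at 400 cells/well with DMSO in place of 20 nM camptothecin. After compound pinning, cells grew at least 48 hr at 37 °C; viability read by CellTiter-Glo luminescence.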
# TDP1 inh = blocks human tyrosyl-DNA phosphodiesterase 1; recombinant TDP1, AlphaScreen DNA substrate cleavage; Potency, µM (doses to about 130 µM), usual class: inhibitors; 350,000 compounds, 0.28% hits; AID 485290; note: nearly all actives have a fitted effect of over 40% in size
#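 AlphaScreen read-out: signal falls as enzyme removes the 3' tyrosine-FITC from a 5'-biotinylated DNA oligo (15 nM, 5 min, RT). Enzyme was E. coli-made recombinant Tdp1 at 1 nM, exposed to compound for 15 min beforehand; beads 10 ug/ml, 10 min.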
# DT40 TDP1 CPT = growth inhibition of DT40 Tdp1-/-;hTDP1 cells with camptothecin (screen for TDP1 inhibitors). Potency, µM (series often up to 46.2 µM), most hits filed as inhibitors. chicken DT40 Tdp1-/-;hTDP1 cells + 20 nM CPT, ATP luminescence, 48 h. 420,000 compounds, 12% hits. AID 686979; note: nearly all actives have a fitted effect of over 55% in size
#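 Chicken DT40 Tdp1-/- cells complemented with human TDP1, 400 cells/well, exposed to compounds plus 20 nM camptothecin for at least 48 h at 37 C; viability read as ATP content by CellTiter-Glo luminescence.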
# GCN5L2 inh = GCN5L2 (KAT2A) acetyltransferase inhibition. GCN5L2 HAT assay, ThioGlo1 CoA-SH fluorescence. AID 504327. Q92830. Potency, µM (top dose mostly 58.9 µM), most hits filed as inhibitors. 390,000 compounds, 0.21% hits
#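 Compounds, pin-transferred from DMSO stocks, meet 20nM GCN5L2 for 15 min before the reaction begins with H3(1-25) peptide (75uM) and acetyl-CoA (70uM). Thiol-reactive ThioGlo1 reports CoA release over 20 min at room temperature.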
# A number is an active result; – = inactive; ? = inconclusive; · = no result given; [ ] = another dose, or the depositor's remark. Sampled rows, rich in hits. Any-hit rate of the full collection: about 18%. Calls come from the whole dose curve; as a rule, active = well fitted curve in the direction sought with a large enough effect; inconclusive = small, poorly fitted or top-dose-only effect, or another doubt; inactive = no such curve, though single readings can be large; an effect the other way counts as inactive or inconclusive.
SMILES,PLK1 PBD inh,VDR inhibitor,TDP1 cell noCPT,TDP1 inh,DT40 TDP1 CPT,GCN5L2 inh
Cc1ccc(N2CC(NC(=O)c3ccc(S(=O)(=O)N4CCOCC4)cc3)CC2=O)cc1C (stereo unspecified),·,–,?,–,?,–
Cc1ccc(S(=O)(=O)c2nc(S(C)(=O)=O)sc2N2CCC(C)CC2)cc1,?,–,15µM,–,15µM,–
O=C(COc1cccc(NC(=O)c2ccco2)c1)c1ccc(F)cc1,–,–,20.6µM,–,?,–
O=C1CCCC2[C@@H]3CCC[N@+]4([O-])CCC[C@H](CN12)C34 (stereo partly specified),·,–,–[9.04 µM],–,–[9.04 µM],·
O=C1Nc2cc(Cl)ccc2Oc2cc(Oc3ccccc3)ccc21,·,–,21µM,–,?,–
COc1ccc2nc3ccccc3nc2c1N,–,?,8.2µM,–,?,–
COc1cc(SC)ccc1C(=O)NCCc1ccccc1,–,–,–,–,15µM,–
COc1cc(OC)cc(-c2c(Sc3ccccc3)c3cc(-c4ccc(SC)cc4)ccc3n2C)c1,–,·,–,·,–,·
O=C(Nc1cccc2ccccc12)c1csc([C@@H]2C[C@H](O)[C@@H](CO)O2)n1,–,·,–,·,–,·
CC(=O)Nc1cc(NC(C)=O)cc(C(=O)N2CCCC3CCCCC32)c1 (stereo unspecified),–,–,–,·,–,–
COc1ccc(Cl)cc1NC(=O)CSc1nc2ccsc2c(=O)n1CC1CCC(C(=O)O)CC1 (stereo unspecified),–,–,?,–,?,–
Cc1ccc(NC(=S)NNc2ccc([N+](=O)[O-])cc2S(=O)(=O)Nc2ccccc2C(=O)O)cc1C,26.7µM,39.8µM,?,–,?,?
COc1ccc(-c2cnc(SCC(=O)Nc3cc(C)on3)n2Cc2ccco2)cc1,–,–,?,–,–,–
CCc1ccc(Nc2n[n+](-c3ccccc3)c(-c3ccc(N(CC)CC)cc3)s2)cc1,–,–,9.2µM,·,6.5µM,–
CCOC(=O)C1CCN(C(=O)CSc2nc3ncccc3[nH]2)CC1,–,–,–,–,–,–
CCc1ccc(Nc2c([N+](=O)[O-])c(=O)oc3ccccc23)cc1,–,–,7.31µM,–,?,–
CCN(C(=O)c1cc2c(C)nc3ccccc3c2o1)c1cc(Cl)ccc1OC,–,?,4.6µM,–,5.2µM,–
N#Cc1c2ccc(OCC(=O)NCc3ccco3)cc2n2ccccc12,–,–,–,·,–,–
O=C(CN1CCN(Cc2ccccc2)CC1)N1CCCc2c1c(=O)oc1ccc(O)cc21,–,–,?,–,23µM,–
CC1(Oc2ccccc2-c2ccno2)CCN(Cc2csc3ccccc23)C1 (stereo unspecified),–,·,?,·,18µM,·
CC(=O)c1cccc(-c2ccnc3c2CC(C(=O)Nc2ccc(C(C)C)cc2)O3)c1 (stereo unspecified),–,·,10µM,·,23µM,·
NCCCCCCC(O)(P(=O)(O)O)P(=O)(O)O,·,–,·,–,·,–
Cc1ccc(S(=O)(=O)Oc2cccc(/C=N/Nc3ccc(C(=O)O)cc3)c2)cc1,?,–,–,–,–,–
COc1ccc(-n2c(SCC(=O)Nc3nnc(C)s3)nc3c([nH]c4ccccc43)c2=O)cc1,·,–,?,–,?,–
COc1ccc(C(=O)C(C)[n+]2ccc(C)c3ccccc32)cc1[N+](=O)[O-] (stereo unspecified),–,–,7.31µM,·,18.4µM,–
SMILES,PLK1 PBD inh,VDR inhibitor,TDP1 cell noCPT,TDP1 inh,DT40 TDP1 CPT,GCN5L2 inh
CCOC(=O)C1C(=O)C=C(c2ccc(C)cc2)CC1c1ccc([N+](=O)[O-])cc1 (stereo unspecified),–,–,13µM,–,?,–
Cc1nc2cc(-c3ccccc3)sc2c(=O)n1N,–,–,?,–,16µM,–
COc1cc2c3nnc(-c4ccc(F)cc4)c-3cn(Cc3ccc(F)cc3)c2cc1OC,?,–,2.6µM,–,2.3µM,–
Cc1ccc(S(=O)(=O)N2CCN(C(=O)COC(=O)/C=C/c3ccccc3)CC2)c(C)c1,–,–,–,–,16µM,–
O=C(O)CCC(CNS(=O)(=O)c1ccccc1)C(F)(F)F (stereo unspecified),–,–,–,–,–,–
COc1ccc(C(=O)/C(C#N)=N/Nc2cccc([N+](=O)[O-])c2)cc1,?,–,4.1µM,–,5.8µM,–
O=C(Nc1ccccc1)c1ccc(-n2nncc2-c2ccccc2)cc1,·,–,?,–,10µM,·
CC(NC(=O)c1nn(C)c(=O)c2ccccc12)c1ccccc1 (stereo unspecified),–,–,?,–,?,–
COc1cccc(CNC(=O)CCCn2c(=O)c3cccn3c3cccnc32)c1OC,·,–,?,–,?,–
COc1cccc(-c2cccc3c2NC(=O)C3(C)Cc2cccc(F)c2)c1 (stereo unspecified),–,·,21µM,·,?,·
CC1(C(=O)NCc2ccco2)Cc2c(-c3cccc(C(F)(F)F)c3)ccnc2O1 (stereo unspecified),–,·,2.91µM,·,2.59µM,·
O=C1N[C@@H](c2ccccc2)COC(=O)[C@@H](Cc2ccc(F)cc2)CC/C=C/C[C@H]1CC(=O)N(CCO)Cc1ccccc1,–,–,9.2µM,–,11.6µM,–
O=c1[nH]c(CN2CCCC2)nc2sc3c(c12)CCC3,–,–,–,–,–,–
O=C(NC1CC1)c1cc(-c2ccco2)nc2ccccc12,21.2µM,–,–,4.47µM,–,?
CCCS(=O)(=O)c1nc(S(=O)(=O)c2ccc(C)cc2)c(N2CCOCC2)s1,–,–,?,–,?,–
CC(=O)NCCNC(=O)C1(C)Cc2c(-c3ccc(NC(C)=O)cc3)ccnc2O1 (stereo unspecified),–,·,?,·,–,·
CC1(C(=O)NCc2ccco2)Cc2c(-c3cccc(C(N)=O)c3)ccnc2O1 (stereo unspecified),–,·,5.8µM,·,4.11µM,·
CCc1nn(CCCC(=O)NCc2ccc(OC)c(OC)c2)c(=O)c2cc3occc3n12,·,–,?,–,?,–
C=CCn1c(SCc2c(C)noc2C)nc2ccccc2c1=O,–,–,0.79µM,–,0.56µM,–
COC(=O)CN1C(=O)C2(C(C#N)=C(N)Oc3c2c(C)nn3-c2ccccc2)c2ccccc21 (stereo unspecified),?,–,21µM,–,?,–
O=C(CN(Cc1ccco1)C(=O)CNS(=O)(=O)c1ccc(F)cc1)NCc1ccc(F)cc1,–,–,–,–,–,–
